These results are taken from PubChem BioAssay.

Values joined by “and” are separate entries in the source; they are usually repeats but may differ in a detail not shown here. Identical values can stand only once. Active and inactive are the calls of the source.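 How the source made its calls, unless noted: active means thallium flux through the channel raised or lowered by more than 3 SD from vehicle-only wells, actives on both sides; inactive means the rest.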

Assay [1] can be described thus: liver-stage malaria parasite growth inhibition, primary screen, cell-based, HepG2, luciferase luminescence, HepG2 viability (AID 624349; in the data active means parasite load remaining mostly below about 12%, no sharp cut-off; inactive means mostly above about 10%;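 further: 100% = mean of DMSO negative control wells on the same plate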). The note with it: P. berghei liver stage in HepG2, luciferase luminescence, concentration not given here; parasite load remaining: stronger effect = lower value; viability: measured here: HepG2 viability without parasites.
The nature of assay [2]: Cy5 fluorescence interference with SSB-bound oligo, artefact control for HCV NS3 helicase inhibitor project, biochemical, NIH Clinical Collection, E. coli SSB (AID 743268; call rule not given here).
Assay [3] deals with Hepatitis C virus NS3 helicase. Description: HCV NS3 helicase inhibitors, primary screen, biochemical, fluorescence polarization, NIH Clinical Collection (AID 743270; call rule not given here). As to conditions: NS3 helicase binding to Cy5-dT15 DNA, stronger effect = higher value, concentration not given here. (Fluorescence polarisation rises when a labelled molecule tumbles more slowly, as on binding a larger partner.)

For assay [4], the target named is Single-stranded DNA-binding protein (Escherichia coli (strain K12)) (UniProt P0AGE0). Description: E. coli SSB displacement from DNA, counter-screen for HCV NS3 helicase inhibitor project, biochemical, fluorescence polarization, NIH Clinical Collection (AID 743271; in the data active means inhibition above about 28%). As to conditions: stronger effect = higher value, concentration not given here. A general note: A counterscreen serves to expose hits that act by an unwanted route or on another target.

The nature of assay [5]: fluorescence interference in NS3h assay format, artefact control for HCV NS3 helicase inhibitor project, biochemical, NIH Clinical Collection (AID 743272; call rule not given here;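 further: HCV NS3 helicase with a Cy5 labelled single stranded DNA probe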). The note with it: fluorescence interference counterscreen, stronger effect = lower value.
Assay [6] in a line: modulation of C. elegans fzo-1 (AID 1259413; call rule not given here;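 further: fzo-1 mutant C. elegans worms in liquid wells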). The note with it: C. elegans fzo-1 modulator screen, mean read-out; stronger effect = higher value.
Assay [7] in a line: sensitizers of A549 cells to miR-34 induction, primary screen, imaging, A549 dox-inducible miR-34, nuclei and caspase counts (AID 1347080;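 active means compounds whose cell count with miR-34 switched on is under 0.7 times the count with it off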). The note with it: A549 miR-34 inducible, Hoechst nuclei count, 48 h.
The nature of assay [8]: viability rescue of complex I mutant cybrids, primary screen, cell-based, galactose medium, ATP luminescence (AID 1645843;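 active means z-score of at least 1.8 in each of two replicates, scored against plate mean and spread of sample wells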;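 further: positive z means more ATP and so rescue of galactose-driven cybrid death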). As to conditions: complex I mutant cybrid cells, 72 h, stronger effect = higher value.
The test system of a further assay is F380Y. Description: modulators of BK channel variants, profiling panel, selectivity assay, cell-based, U2OS BacMam, thallium flux, beta subunits (AID 1259406).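 Further: initial slope of Thallos dye fluorescence rise after thallium is added; log ratio against the mean of 0.3% DMSO vehicle wells on the same plate.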 As to conditions: at 30 µM.
The next assay relates to F380Y/beta1. The description is as above. The note with it: at 30 µM.
In the next assay the test system is F380Y/beta2Delta. Described as above. The note with it: at 30 µM.
A further assay has as its system F380Y/beta4. Described as above. As to conditions: at 30 µM.
The target in assay [9] is Calcium-activated potassium channel subunit alpha-1 (Homo sapiens) + Leucine-rich repeat-containing protein 26 (Homo sapiens) (UniProt Q12791+Q2I0M4). The description is as above. As to conditions: F380Y/Slo1WT/gamma1, at 30 µM.
The next assay deals with R275C. Described as above. As to conditions: at 30 µM.
A further assay relates to R275C/beta1. Described as above. As to conditions: at 30 µM.
The next assay has as its system R275C/beta2Delta. The assay is described as above. The note with it: at 30 µM.
The subject of a further assay is R275C/beta4. The assay is described as above. The note with it: at 30 µM.
In another assay the test system is R275C/Slo1WT/beta2. Described as above. As to conditions: at 30 µM.
The nature of assay [10]: survival rescue of mitochondrial mutant cells in low glucose, primary screen, MELAS cybrids, Rieske KO mouse fibroblasts, CellTiter-Glo (AID 1508586;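 active means mean z-score across replicates of 1.96 or higher in either the MELAS or the Rieske mutant cell line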;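 further: z relative to plate mean and SD of compound and empty wells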).
Where [11] appears, read: stronger effect = lower value, cell number ratio, induced over uninduced.
Setting [12] is: measured here: relative caspase fold change +Dox/-Dox.
The mark [13] stands for this setting: measured here: total cells with miR-34 induction, stronger effect = lower value.
Setting [14] is: measured here: total cells without miR-34 induction.
Where [15] appears, read: MELAS cybrid survival, CellTiter-Glo 48 h, stronger effect = higher value.
Where [16] appears, read: Rieske KO mouse fibroblast survival, CellTiter-Glo 72 h.

Sequence of Calcium-activated potassium channel subunit alpha-1 (Homo sapiens) + Leucine-rich repeat-containing protein 26 (Homo sapiens) (Q2I0M4 whole entry, looked up, one chain of several): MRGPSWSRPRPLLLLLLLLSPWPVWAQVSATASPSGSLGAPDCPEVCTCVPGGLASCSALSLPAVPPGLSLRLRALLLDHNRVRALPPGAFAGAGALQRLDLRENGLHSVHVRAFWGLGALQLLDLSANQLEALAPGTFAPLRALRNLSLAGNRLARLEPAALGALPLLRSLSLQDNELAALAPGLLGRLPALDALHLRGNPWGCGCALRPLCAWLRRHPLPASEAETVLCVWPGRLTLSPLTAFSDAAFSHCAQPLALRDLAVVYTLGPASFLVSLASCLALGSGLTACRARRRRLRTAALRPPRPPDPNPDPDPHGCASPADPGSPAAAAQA

For `CCOC(=O)[C@@H](CCc1ccccc1)N[C@@H](C)C(=O)N1CCC[C@H]1C(=O)O`, in [1], the parasite load remaining is 41.4% (inactive). Further, in assay [1], the viability was 126%. The fluorescence ratio was 1.05 (inactive) in [2] and 1 (inactive) in [5]. Further, the results for the inhibition in assay [3] and in assay [4] were -10.4% (inactive) and -0.48% (inactive), respectively. In addition, the mean signal in assay [6] is 237 (inactive). Moreover, the fold change was 0.958 (inactive) in assay [7] (setting [11]) and 0.517 in assay [7] (setting [12]). The cell count in assay [7] (setting [13]) stood at 11000; in assay [7] (setting [14]), 11500. The z-score in assay [8] was 0.835 (inactive). Further, the log fold change Tl+ flux was 0.0242 (inactive) in the assay with F380Y; 0.0697 (inactive) in the assay with F380Y/beta1; 0.00383 (inactive) with F380Y/beta2Delta; 0.0422 (inactive) in the assay with F380Y/beta4; 0.023 (inactive) in assay [9]; 0.0223 (inactive) in the assay with R275C. Further, the log fold change Tl+ flux is -0.00857 (inactive) in the assay on R275C/beta1, -0.00135 (inactive) in the assay with R275C/beta2Delta, -0.0226 (inactive) in the assay with R275C/beta4 and -0.0503 (inactive) in the assay with R275C/Slo1WT/beta2.

As for `C=C1/C(=C\C=C2/CCC[C@]3(C)[C@@H]([C@H](C)/C=C/[C@@H](O)C4CC4)CC[C@@H]23)C[C@@H](O)C[C@@H]1O`, the parasite load remaining in assay [1] is 78.1% (inactive) and 40.9% (inactive). In [1], the viability was 69.5% and 101%. The fluorescence ratio in assay [2] is 0.98 (inactive); in assay [5] it was 0.97 (inactive). The inhibition is -1.98% (inactive) in assay [3] and 2.98% (inactive) in assay [4]. The fold change in assay [7] (setting [11]) was 1.11 (inactive) and 0.946 (inactive); in assay [7] (setting [12]), 1.34 and 1.48. The cell count in assay [7] (setting [13]) was 6690 and 9180; in assay [7] (setting [14]) it was 6000 and 9710. Moreover, the z-score in [10] (setting [15]) was 0.67 (inactive) and -0.148 (inactive); in assay [10] (setting [16]) it was -0.0393 and -0.0428; in assay [8] it was -0.655 (inactive) and -0.545 (inactive). Moreover, the log fold change Tl+ flux with F380Y was 0.0327 (inactive); in the assay with F380Y/beta1 it was 0.217 (active); with F380Y/beta2Delta, 0.0454 (inactive); in the assay on F380Y/beta4, 0.0579 (inactive); in assay [9], 0.0831 (inactive); with R275C, -0.0334 (inactive). In addition, the log fold change Tl+ flux in the assay on R275C/beta1 is 0.143 (active); in the assay with R275C/beta2Delta, -0.0353 (inactive); with R275C/beta4 it was 0.0276 (inactive); in the assay with R275C/Slo1WT/beta2 it was 0.00965 (inactive).

Take `O=c1[nH]c2ccccc2c2ccccc12`: the fold change in [7] (setting [11]) is 0.926 (inactive) and 0.97 (inactive); in assay [7] (setting [12]) it was 0.939 and 0.926. The cell count is 7660 and 2830 in assay [7] (setting [13]); 8280 and 2920 in assay [7] (setting [14]). Moreover, in assay [8], the z-score was 0.885 (inactive). Moreover, the log fold change Tl+ flux in the assay with F380Y is 0.027 (inactive); in the assay with F380Y/beta1, 0.0377 (inactive); in the assay with F380Y/beta2Delta it was 0.0285 (inactive); in the assay with F380Y/beta4, 0.0704 (inactive); in [9], -0.0148 (inactive); with R275C it was 0.0279 (inactive). Further, the log fold change Tl+ flux with R275C/beta1 is -0.057 (inactive); in the assay with R275C/beta2Delta, 0.0385 (inactive); with R275C/beta4, -0.0579 (inactive); in the assay on R275C/Slo1WT/beta2, -0.0287 (inactive).

With `CC(=O)CCCCn1cnc2c1c(=O)n(C)c(=O)n2C`, the parasite load remaining in assay [1] is 108% (inactive). Moreover, in assay [1], the viability came out at 91.8%. Moreover, the results for the fluorescence ratio in assay [2] and in assay [5] were 1.04 (inactive) and 0.95 (inactive), respectively. Moreover, the inhibition in assay [3] is -0.4% (inactive); in assay [4], -0.1% (inactive). In [6], the mean signal is 257 (inactive). Moreover, the results for the fold change in assay [7] (setting [11]) and in [7] (setting [12]) were 0.919 (inactive) and 1.72, respectively. The cell count in [7] (setting [13]) was 9610; in assay [7] (setting [14]), 10500. Also, the z-score in assay [8] is 0.63 (inactive). Also, the log fold change Tl+ flux in the assay with F380Y was -0.0664 (inactive); in the assay with F380Y/beta1 it was -0.015 (inactive); in the assay with F380Y/beta2Delta, -0.0429 (inactive); in the assay on F380Y/beta4, -0.0419 (inactive); in assay [9], 0.0418 (inactive); with R275C, -0.00612 (inactive). The log fold change Tl+ flux was -0.0249 (inactive) with R275C/beta1, 0.0157 (inactive) in the assay with R275C/beta2Delta, -0.0496 (inactive) in the assay on R275C/beta4 and -0.0588 (inactive) in the assay with R275C/Slo1WT/beta2.

Regarding `Nc1nc(Cl)nc2c1ncn2[C@@H]1O[C@H](CO)[C@@H](O)[C@H]1O`, the parasite load remaining in [1] was 214% (inactive). For the same compound, in assay [1], the viability worked out at 40.5%. Further, the fluorescence ratio in assay [2] and in assay [5] was 1 (inactive) throughout. Further, the inhibition in assay [3] is 5.15% (inactive); in [4], 7.6% (inactive). In addition, the mean signal in assay [6] is 269 (inactive). Also, the log fold change Tl+ flux with F380Y is -0.00984 (inactive); in the assay on F380Y/beta1 it was -0.0372 (inactive); in the assay on F380Y/beta2Delta, -0.0171 (inactive); in the assay with F380Y/beta4, -0.000976 (inactive); in assay [9] it was -0.026 (inactive); in the assay with R275C, 0.0386 (inactive). The log fold change Tl+ flux was -0.0185 (inactive) in the assay with R275C/beta1, -0.0141 (inactive) in the assay with R275C/beta2Delta, 0.0509 (inactive) in the assay on R275C/beta4 and -0.00662 (inactive) in the assay on R275C/Slo1WT/beta2.

For the compound `O=C(O)Cc1ccc([N+](=O)[O-])cc1`, the fold change in [7] (setting [11]) is 0.849 (inactive); in assay [7] (setting [12]) it was 0.69. Further, the cell count in [7] (setting [13]) stood at 8560; in assay [7] (setting [14]) it was 10100. Moreover, the z-score in assay [10] (setting [15]) was -0.276 (inactive); in assay [10] (setting [16]), -0.17; in assay [8] it was 0.95 (inactive). For the same compound, the log fold change Tl+ flux in the assay with F380Y was -0.0269 (inactive); in the assay with F380Y/beta1, -0.0396 (inactive); in the assay with F380Y/beta2Delta, -0.012 (inactive); with F380Y/beta4, -0.00207 (inactive); in [9] it was -0.0215 (inactive); in the assay on R275C, -0.0145 (inactive). Besides, the log fold change Tl+ flux in the assay with R275C/beta1 is -0.00497 (inactive); with R275C/beta2Delta it was 0.00238 (inactive); in the assay on R275C/beta4, -0.00439 (inactive); with R275C/Slo1WT/beta2 it was 0.0202 (inactive).

Take `COc1cc(/C=C/c2ccc(O)cc2)cc(OC)c1`: in [1], the parasite load remaining is 117% (inactive). The viability in assay [1] was found to be 70.6%. The fluorescence ratio in assay [2] is 0.96 (inactive); in assay [5], 0.99 (inactive). Moreover, the inhibition in assay [3] was 5.94% (inactive); in assay [4] it was 9.14% (inactive). In addition, the mean signal in assay [6] is 227 (inactive). For the same compound, the log fold change Tl+ flux was -1.03 (active) in the assay on F380Y; -0.986 (active) with F380Y/beta1; -1.01 (active) with F380Y/beta2Delta; -0.813 (active) in the assay with F380Y/beta4; -0.744 (active) in assay [9]; -0.927 (active) in the assay on R275C. The log fold change Tl+ flux is -0.11 (active) in the assay with R275C/beta1, -0.000996 (inactive) in the assay on R275C/beta2Delta, 0.05 (inactive) with R275C/beta4 and -0.108 (active) in the assay with R275C/Slo1WT/beta2.

What is called viability is a read-out of living cells in per cent, often relative to untreated cells. A word on the inhibition: it is the change of the read-out against control, counted positive when it falls.
